Measured values from PubChem BioAssay AID463193 (University of Pittsburgh Molecular Library Screening Center, 2010).
Hit rate of the full screen: of about 190,000 compounds, about 1,900 (1%) were called active.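 Rule for the calls: active = percentage of spot-positive cells more than 3 SD above its plate mean, without a fluorescence outlier flag or 80% toxicity; inconclusive = no clear call, values can overlap the other calls; inactive = the rest.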 For the sample, actives were picked, then their nearest neighbours and some compounds at random.

Assay: autophagy modulators in MEF cells, primary screen, imaging, high-content, MEF GFP-LC3 (AID 463193);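 for % cells with GFP-LC3 spots: spot-positive cell cutoff set from DMSO-treated cells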;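 for toxicity: cell loss after 18 h compound exposure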
Conditions: MEF GFP-LC3 puncta imaging, at 10 µM; % cells with GFP-LC3 spots: stronger effect = higher value; toxicity: measured here: cell loss, nuclei count

**Q.** Which % cells with GFP-LC3 spots does the source give for `Cc1ccc(/C([O-])=C(/C(=S)NCc2ccco2)[n+]2ccccc2)cc1[N+](=O)[O-]` here?
**A.** 1.01% (inactive)

**Q.** What about the toxicity of the same molecule?
**A.** 4.63%

**Q.** Which % cells with GFP-LC3 spots does the source give for `CN(c1ccccc1)c1ccc(/C=c2\s/c(=C(/C#N)C(=O)C(C)(C)C)n(Cc3ccco3)c2=O)cc1` here?
**A.** 71.3% (active)

**Q.** And the toxicity?
**A.** -2.03%

**Q.** Which % cells with GFP-LC3 spots does the source give for `CCOC(=O)c1c(NC(=O)C(C)Sc2c[nH]c3ccccc23)sc2c1CCC2` (centres undefined) here?
**A.** 5.48% (inactive)

**Q.** And the toxicity?
**A.** 2.6%

**Q.** For `O=C(CCCN1C(=O)/C(=C/c2ccccc2)SC1=S)Nc1ccc(O)cc1`, which % cells with GFP-LC3 spots is on record?
**A.** 5.17% (inactive)

**Q.** And the toxicity?
**A.** 20.5%

**Q.** Which % cells with GFP-LC3 spots does the source give for `O=C(CN1C(=O)C2C3CCC(C3)C2C1=O)Oc1ccc2ccccc2c1` (centres undefined) here?
**A.** 18.4% (active)

**Q.** What about the toxicity of the same molecule?
**A.** -20.7%

**Q.** With `CCCOc1ccc(N/C=C/C(=O)C(C)(C)C)cc1` as the molecule, how does the % cells with GFP-LC3 spots read?
**A.** 0.722% (inactive)

**Q.** What about the toxicity of the same molecule?
**A.** -6.8%

**Q.** With `CCc1ccc2c(c1)C1(NN=C(c3ccccc3)S1)C(=O)N2` (centres undefined) as the molecule, how does the % cells with GFP-LC3 spots read?
**A.** 24.9% (active)

**Q.** And the toxicity?
**A.** 40.3%

**Q.** With `Cc1nn(C)c(Oc2ccccc2)c1[N+](=O)[O-]` as the molecule, how does the % cells with GFP-LC3 spots read?
**A.** 2.75% (inactive)

**Q.** What about the toxicity of the same molecule?
**A.** -3.54%

**Q.** For `CCN1CCN(C(c2cccnc2)c2cc(Cl)c3cccnc3c2O)CC1` (centres undefined), which % cells with GFP-LC3 spots is on record?
**A.** 0.145% (inactive)

**Q.** And the toxicity?
**A.** 15.1%

**Q.** For `COc1ccc(Nc2cc(C)nc(-n3nc(C)cc3C)n2)cc1`, which % cells with GFP-LC3 spots is on record?
**A.** 1.92% (inactive)

**Q.** What about the toxicity of the same molecule?
**A.** 48.3%

**Q.** With `Cc1ccc(NC(=O)c2oc(=O)c3ccccc3c2-c2ccccc2)c(C)c1` as the molecule, how does the % cells with GFP-LC3 spots read?
**A.** 6.34% (inactive)

**Q.** And the toxicity?
**A.** -1.17%

**Q.** For `C(=N\N1CCN(c2ccccn2)CC1)/C1=C(N2CCOCC2)C(=C/c2ccccc2)/CC1`, which % cells with GFP-LC3 spots is on record?
**A.** 21.9% (inactive)

**Q.** And the toxicity?
**A.** 10.4%

**Q.** Which % cells with GFP-LC3 spots does the source give for `Cc1c(Cl)cccc1NC(=O)CSc1ccc(-c2cccnc2)nn1` here?
**A.** 0.277% (inactive)

**Q.** And the toxicity?
**A.** -2.28%

**Q.** What does the source list for `CCc1ccc(NC(=O)Cn2nc(C)c([N+](=O)[O-])c2C)cc1`?
**A.** % cells with GFP-LC3 spots: 13.4% (active); toxicity: 38.8%

**Q.** Which % cells with GFP-LC3 spots does the source give for `Cc1cc(C)c2c(n1)nn1c(N3CCOCC3)cc(C)nc21` here?
**A.** 8.07% (inactive)

**Q.** And the toxicity?
**A.** 5.9%

**Q.** Which results are given for `CCC(CC)NC(=O)CSc1nnc(-c2c[nH]c3ccccc23)o1`?
**A.** % cells with GFP-LC3 spots: 15.7% (inactive); toxicity: 28.2%

**Q.** For `CN(C)/N=C/c1cc(Cl)cc([N+](=O)[O-])c1O`, which % cells with GFP-LC3 spots is on record?
**A.** 9.47% (inactive)

**Q.** What about the toxicity of the same molecule?
**A.** -11.7%

**Q.** What does the source list for `COc1cccc(NC(=O)C(C)Oc2ccccc2)c1` (centres undefined)?
**A.** % cells with GFP-LC3 spots: 5.6% (inactive); toxicity: 4.79%

**Q.** For `COc1cccc(C(=O)Nc2ccc(N3CCCC3)cc2)c1`, which % cells with GFP-LC3 spots is on record?
**A.** 41.2% (active)

**Q.** What about the toxicity of the same molecule?
**A.** 21.3%

**Q.** For `CN(C)c1ccc(NC(=O)CSc2n[nH]c(-c3ccco3)n2)cc1`, which % cells with GFP-LC3 spots is on record?
**A.** 5.18% (inactive)

**Q.** And the toxicity?
**A.** -4.21%

**Q.** For `CCN(CC)S(=O)(=O)c1ccc(Cl)c(C(=O)NC(C)C(c2cccs2)N2CCCC2)c1` (centres undefined), which % cells with GFP-LC3 spots is on record?
**A.** 1.61% (inactive)

**Q.** And the toxicity?
**A.** 7.32%

**Q.** For `CC1c2nc3ccccc3n2C(CC(=O)NCCCN2CCOCC2)C(=O)N1Cc1ccccc1` (centres undefined), which % cells with GFP-LC3 spots is on record?
**A.** 6.3% (inactive)

**Q.** And the toxicity?
**A.** -3.99%

**Q.** What does the source list for `O=C(Cn1cnc2c(nnn2Cc2ccc(F)cc2)c1=O)NCc1ccc2c(c1)OCO2`?
**A.** % cells with GFP-LC3 spots: 2.36% (inactive); toxicity: -2.24%

**Q.** What does the source list for `O=C(c1ccc2ccccc2n1)N1CCN(c2ccccc2Cl)CC1`?
**A.** % cells with GFP-LC3 spots: 4.83% (inactive); toxicity: -5.94%

**Q.** With `O=C(CSc1cccc2cccnc12)N/N=C/c1cccnc1` as the molecule, how does the % cells with GFP-LC3 spots read?
**A.** 16.6% (inactive)

**Q.** What about the toxicity of the same molecule?
**A.** 24.2%

**Q.** With `C/C(=N\NC(=O)c1cc2c(s1)CCC(C)C2)c1cccnc1` (centres undefined) as the molecule, how does the % cells with GFP-LC3 spots read?
**A.** 17.7% (inactive)

**Q.** What about the toxicity of the same molecule?
**A.** -0.909%

**Q.** What does the source list for `Oc1c(CN2CCN(c3ccc(F)cc3)CC2)cc(Cl)c2cccnc12`?
**A.** % cells with GFP-LC3 spots: 52% (active); toxicity: 33.9%

**Q.** What does the source list for `COc1ccc(CC(=O)NCc2nnc(SCC(=O)Nc3ncc(C)s3)n2C)cc1`?
**A.** % cells with GFP-LC3 spots: 3.99% (inactive); toxicity: -3.03%

**Q.** For `COc1ccc(OC)c(C(=O)c2ccc(C(=O)N3CCN(Cc4csc(C)n4)CC3)cc2)c1`, which % cells with GFP-LC3 spots is on record?
**A.** 1.64% (inactive)

**Q.** What about the toxicity of the same molecule?
**A.** 6.76%

**Q.** Which % cells with GFP-LC3 spots does the source give for `COc1ccc(C(c2nnnn2Cc2cccs2)N2CCN(c3ccccc3)CC2)cc1OC` (centres undefined) here?
**A.** 10.1% (active)

**Q.** What about the toxicity of the same molecule?
**A.** 46.3%

**Q.** Which results are given for `CCc1nnc(NS(=O)(=O)c2ccc(NS(=O)(=O)c3ccccc3)cc2)s1`?
**A.** % cells with GFP-LC3 spots: 1.63% (inactive); toxicity: 20.8%

**Q.** Which % cells with GFP-LC3 spots does the source give for `CCC(=O)/C=C1\Sc2ccccc2N1CC` here?
**A.** 7.46% (inactive)

**Q.** And the toxicity?
**A.** -11.3%

**Q.** Which results are given for `CCOC(=O)C1CCN(C(c2cc3cc(C)cc(C)c3[nH]c2=O)c2nnnn2C2CCCCC2)CC1` (centres undefined)?
**A.** % cells with GFP-LC3 spots: 19.2% (active); toxicity: 24.2%

**Q.** For `COC(=O)NNC1=CC(=O)CC(C)(C)C1`, which % cells with GFP-LC3 spots is on record?
**A.** 0.796% (inactive)

**Q.** What about the toxicity of the same molecule?
**A.** -6.02%

**Q.** Which % cells with GFP-LC3 spots does the source give for `O=C(O)c1cccc(N=NN2CCCCCC2)c1` here?
**A.** 6.85% (inactive)

**Q.** What about the toxicity of the same molecule?
**A.** -1.54%

**Q.** For `CCOC(=O)/C(C#N)=C/c1cn(CCC(=O)O)nc1-c1ccc(Br)cc1`, which % cells with GFP-LC3 spots is on record?
**A.** 0.855% (inactive)

**Q.** What about the toxicity of the same molecule?
**A.** -6.28%

**Q.** Which % cells with GFP-LC3 spots does the source give for `C=CCC(C(=O)c1ccccc1)[N+](C)(C)CC=C` (centres undefined) here?
**A.** 2.53% (inactive)

**Q.** What about the toxicity of the same molecule?
**A.** -14.3%

**Q.** With `O=C(O)CCN(Cc1ccccc1)S(=O)(=O)c1c(Cl)cccc1Cl` as the molecule, how does the % cells with GFP-LC3 spots read?
**A.** 1% (inactive)

**Q.** And the toxicity?
**A.** 7.07%

**Q.** For `CCNC(=O)COc1cc(C)c(Br)c(C)c1`, which % cells with GFP-LC3 spots is on record?
**A.** 22.5% (inactive)

**Q.** And the toxicity?
**A.** 9.49%

**Q.** What does the source list for `CC(Nc1nc(N2CCN(CCO)CC2)nc2ccccc12)c1ccccc1` (centres undefined)?
**A.** % cells with GFP-LC3 spots: 30.9% (inactive); toxicity: 23.9%

**Q.** Which % cells with GFP-LC3 spots does the source give for `COC(=O)[C@@H]1CC[C@H](C)[C@@H](c2ccc(C)cc2)N1C(=O)c1ccc(/C=N/O[C@H](C)c2cn([C@@H]3COC[C@H]3O)nn2)cc1` here?
**A.** 9.78% (inactive)

**Q.** What about the toxicity of the same molecule?
**A.** 5.86%

**Q.** What does the source list for `CCn1nc(C)c(/C=N/NC(=O)Cc2ccc(Cl)cc2)c1C`?
**A.** % cells with GFP-LC3 spots: 4.23% (inactive); toxicity: 8.44%
